# PubChem BioAssay AID1159580 (chemical genetic matrix, 2015)
# Out of some 5,500 compounds screened, about 2,000 (36%) were called active. Another 18% or so got no clear call; they are omitted. This is one part of the list. A number with no mark means an inactive call. Cut-off read from the data, not from the text of the source: active = normalized growth mostly below about 0.91 (no sharp cut-off); inconclusive = no clear call, values can overlap the other calls; inactive = mostly above about 0.92.
# Experiment: chemical genetic growth profiling, strain panel (AID 1159580);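 note: tested at 20 µM; growth read once vehicle control cultures reached saturation at 30 °C; 1 = growth at the plate median or of vehicle wells; lower values mean less growth of the strain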
# Settings: S. cerevisiae deletion strains, growth OD
# [1] = locus YDL101C, strain DUN1, hits give low values
# [2] = locus YHR030C, strain SLT2, hits give low values
# [3] = locus YHR079C, strain IRE1, hits give low values
# [4] = locus YJL095W, strain BCK1, hits give low values
# [5] = locus YJR066W, strain TOR1, hits give low values
# [6] = locus YLR113W, strain HOG1, hits give low values
# [7] = locus YNL183C, strain NPR1, hits give low values
# [8] = locus YOR231W, strain MKK1, hits give low values
# [9] = locus YPL256C, strain CLN2, hits give low values
smiles,measurement,setting,value
Cc1nn(Cc2ccc(C(=O)Sc3ccc(C(F)(F)F)cn3)o2)c(C)c1Br,normalized growth,"locus YAR019C, strain CDC15, hits give low values",0.965
same,normalized growth,"locus YBL105C, strain PKC1, hits give low values",0.966
same,normalized growth,"locus YBR135W, strain CKS1, hits give low values",0.955
same,normalized growth,"locus YBR136W, strain MEC1, hits give low values",0.971
same,normalized growth,"locus YBR160W, strain CDC28, hits give low values",0.967
same,normalized growth,"locus YDL017W, strain CDC7, hits give low values",0.969
same,normalized growth,"locus YDL028C, strain MPS1, hits give low values",0.969
same,normalized growth,[1],0.963
same,normalized growth,"locus YDL108W, strain KIN28, hits give low values",0.961
same,normalized growth,"locus YDL132W, strain cdc53, hits give low values",0.952
same,normalized growth,"locus YDL214C, strain PRR2, hits give low values",0.882
same,normalized growth,"locus YDR052C, strain DBF4, hits give low values",0.97
same,normalized growth,"locus YDR054C, strain cdc34, hits give low values",0.953
same,normalized growth,"locus YDR226W, strain ADK1, hits give low values",0.955
same,normalized growth,"locus YDR477W, strain SNF1, hits give low values",0.834
same,normalized growth,"locus YER123W, strain YCK3, hits give low values",0.878
same,normalized growth,"locus YER133W, strain GLC7, hits give low values",0.898
same,normalized growth,"locus YFL009W, strain cdc4, hits give low values",0.957
same,normalized growth,"locus YFL029C, strain CAK1, hits give low values",0.962
same,normalized growth,"locus YFR003C, strain YPI1, hits give low values",0.968
same,normalized growth,"locus YFR019W, strain FAB1, hits give low values",0.932
same,normalized growth,"locus YFR028C, strain CDC14, hits give low values",0.963
same,normalized growth,"locus YGR040W, strain KSS1, hits give low values",0.81
same,normalized growth,"locus YGR052W, strain FMP48, hits give low values",0.871
same,normalized growth,"locus YGR092W, strain DBF2, hits give low values",0.855
same,normalized growth,[2],0.615 (active)
same,normalized growth,[3],0.858
same,normalized growth,"locus YHR082C, strain KSP1, hits give low values",0.763
same,normalized growth,"locus YHR205W, strain SCH9, hits give low values",0.566 (active)
same,normalized growth,"locus YIL147C, strain SLN1, hits give low values",0.969
same,normalized growth,[4],0.827
same,normalized growth,"locus YJL128C, strain PBS2, hits give low values",0.871
same,normalized growth,"locus YJL157C, strain FAR1, hits give low values",0.911
same,normalized growth,"locus YJR016C, strain ILV3, hits give low values",0.955
same,normalized growth,"locus YJR066W, strain TOR1 (second series), hits give low values",0.885
same,normalized growth,[5],0.76
same,normalized growth,"locus YKL048C, strain ELM1, hits give low values",0.896
same,normalized growth,"locus YKL067W, strain YNK1, hits give low values",0.898
same,normalized growth,"locus YKL101W, strain HSL1, hits give low values",0.861
same,normalized growth,"locus YKL193C, strain SDS22, hits give low values",0.956
same,normalized growth,"locus YKL203C, strain TOR2, hits give low values",0.892
same,normalized growth,[6],0.677 (active)
same,normalized growth,"locus YLR133W, strain CKI1, hits give low values",0.871
same,normalized growth,"locus YLR403W, strain SFP1, hits give low values",0.722
same,normalized growth,"locus YML070W, strain DAK1, hits give low values",0.894
same,normalized growth,"locus YMR001C, strain CDC5, hits give low values",0.958
same,normalized growth,"locus YMR205C, strain PFK2 (second series), hits give low values",0.881
same,normalized growth,"locus YMR277W, strain FCP1, hits give low values",0.963
same,normalized growth,"locus YNL006W, strain LST8, hits give low values",0.972
same,normalized growth,"locus YNL020C, strain ARK1, hits give low values",0.882
same,normalized growth,"locus YNL161W, strain CBK1, hits give low values",0.965
same,normalized growth,[7],0.777
same,normalized growth,"locus YNL207W, strain RIO2, hits give low values",0.953
same,normalized growth,"locus YNL222W, strain SSU72, hits give low values",0.963
same,normalized growth,"locus YNL307C, strain MCK1 (second series), hits give low values",0.781
same,normalized growth,"locus YOL078W, strain AVO1, hits give low values",0.961
same,normalized growth,"locus YOL136C, strain PFK27, hits give low values",0.872
same,normalized growth,"locus YOR061W, strain CKA2, hits give low values",0.816
same,normalized growth,"locus YOR119C, strain RIO1, hits give low values",0.879
same,normalized growth,[8],0.847
same,normalized growth,"locus YOR329C, strain SCD5, hits give low values",0.978
same,normalized growth,"locus YPL031C, strain PHO85, hits give low values",0.867
same,normalized growth,"locus YPL153C, strain RAD53, hits give low values",0.934
same,normalized growth,"locus YPL204W, strain HRR25, hits give low values",0.925
same,normalized growth,"locus YPL209C, strain IPL1, hits give low values",0.974
same,normalized growth,[9],0.799 (active)
same,normalized growth,"locus YPR025C, strain CCL1, hits give low values",0.965
same,normalized growth,"locus YPR106W, strain ISR1, hits give low values",0.958
same,normalized growth,"locus YPR111W, strain DBF20, hits give low values",0.93
same,normalized growth,"strain NNK1, hits give low values",0.928
same,normalized growth,"strain TSCII, hits give low values",0.961
CCn1nc(C)c(Br)c1-c1nc(-c2ccc(C(F)(F)F)cc2)no1,normalized growth,"locus YAL013W, strain DEP1, hits give low values",1
same,normalized growth,"locus YBR229C, strain ROT2, hits give low values",0.999
same,normalized growth,[1],1.02
same,normalized growth,"locus YDR150W, strain NUM1, hits give low values",0.902
same,normalized growth,"locus YEL061C, strain CIN8, hits give low values",1.01
same,normalized growth,"locus YGR078C, strain PAC10, hits give low values",1.01
same,normalized growth,[2],1.08
same,normalized growth,"locus YHR087W, strain rtc3, hits give low values",1
same,normalized growth,"locus YJR043C, strain POL32, hits give low values",1.01
same,normalized growth,"locus YJR075W, strain HOC1, hits give low values",1
same,normalized growth,"locus YLR039C, strain RIC1, hits give low values",0.982
same,normalized growth,"locus YLR058C, strain SHM2 (second series), hits give low values",1.01
same,normalized growth,"locus YLR085C, strain ARP6, hits give low values",1.14
same,normalized growth,"locus YLR262C, strain YPT6, hits give low values",1.03
same,normalized growth,"locus YML094W, strain GIM5, hits give low values",1.03
same,normalized growth,"locus YMR219W, strain ESC1, hits give low values",0.999
same,normalized growth,"locus YMR263W, strain SAP30, hits give low values",1.02
same,normalized growth,"locus YMR307W, strain GAS1, hits give low values",1.15
same,normalized growth,"locus YNL153C, strain GIM3, hits give low values",0.985
same,normalized growth,"locus YNL298W, strain CLA4 (second series), hits give low values",1.04
same,normalized growth,"locus YNL322C, strain KRE1, hits give low values",1.01
same,normalized growth,"locus YNR030W, strain Alg12, hits give low values",1.02
same,normalized growth,"locus YOL006C, strain TOP1, hits give low values",1.14
same,normalized growth,"locus YPL055C, strain LGE1, hits give low values",0.914
same,normalized growth,"locus YPL241C, strain CIN2, hits give low values",0.981
same,normalized growth,"locus YPR135W, strain CTF4, hits give low values",1.02
OC[C@H]1O[C@H](OC[C@H]2O[C@@H](O)[C@H](O)[C@@H](O)[C@@H]2O)[C@H](O)[C@@H](O)[C@H]1O,normalized growth,[2],1.05
same,normalized growth,[3],1.03
same,normalized growth,[4],1.05
same,normalized growth,[5],0.982
same,normalized growth,[6],1.01
same,normalized growth,[7],0.997
same,normalized growth,[8],1.04
same,normalized growth,[9],1.06
